Measurements reported in PubChem BioAssay (NCATS).
Inconclusive results are not listed. Entries that show only a call come without a potency. The source made the active and inactive calls. Calls come from the whole dose curve; as a rule, active = well fitted cell-killing curve with a large enough effect; inconclusive = small, poorly fitted or top-dose-only effect; inactive = no such curve, though single readings can be large or run the other way.

Assay: qHTS of pediatric cancer cell lines to identify multiple opportunities for drug repurposing: Primary screen for SJ-GBM2 cells (AID 1347091)
Settings: SJ-GBM2 viability, CellTiter-Glo luminescence, 48 h; series mostly up to 46 µM
Method in brief: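 Eight- or eleven-point concentration series, 48 h treatment at 37 degrees C in growth media; readout CellTiter-Glo luminescence. Potency and efficacy were taken from the concentration-response curves.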
Potency is the fitted concentration of half-maximal effect.

SMILES | Potency
O=C(O)P(=O)(O)O | inactive
C=C[C@H]1CN2CC[C@H]1C[C@@H]2[C@@H](O)c1ccnc2ccc(OC)cc12 | inactive
O=C(O)CCNC(=O)c1ccccc1 | inactive
CC(C)NCC(O)c1ccc2ccccc2c1 (configuration not stated) | inactive
CC(=C(CCOC(=O)C(C)C)SSC(CCOC(=O)C(C)C)=C(C)N(C=O)Cc1cnc(C)nc1N)N(C=O)Cc1cnc(C)nc1N | inactive
CC1(C)OC[C@@H]2O[C@@]3(C(=O)O)OC(C)(C)O[C@H]3[C@@H]2O1 | inactive
CN1CCN(c2c(F)cc3c(=O)c(C(=O)O)cn4c3c2SCC4)CC1 | inactive
Cc1cccc(C)c1NC(=O)CN1CCCCCC1 | inactive
CCN(CC)CCOC(=O)C(Cc1cccc2ccccc12)CC1CCCO1 (configuration not stated) | inactive
Cc1cc(-c2ccccc2)nnc1NCCN1CCOCC1 | inactive
CCN1CCN(C(=O)N[C@@H](C(=O)N[C@@H]2C(=O)N3C(C(=O)O)=C(CSc4nnnn4C)CS[C@H]23)c2ccc(O)cc2)C(=O)C1=O | inactive
O=C(CN1CCN(Cc2ccc3c(c2)OCO3)CC1)N1c2ccccc2Sc2ccccc21 | inactive
CC[C@H](c1ccc(O)cc1)[C@@H](CC)c1ccc(O)cc1 | 3350 nM (active)
Cc1ccc(O)c([C@H](CCN(C(C)C)C(C)C)c2ccccc2)c1 | inactive
COc1ccc(CCN(C)CCCN2CCc3cc(OC)c(OC)cc3CC2=O)cc1OC | inactive
C=C[C@@]1(C)CC(=O)[C@]2(O)[C@@]3(C)[C@@H](O)CCC(C)(C)[C@@H]3[C@H](O)[C@H](OC(C)=O)[C@@]2(C)O1 | inactive
CCOc1ccccc1OCCN[C@H](C)Cc1ccc(OC)c(S(N)(=O)=O)c1 | inactive
CCCCC(CC)CN1CN(CC(CC)CCCC)CC(C)(N)C1 (configuration not stated) | inactive
CC(=O)Nc1ccc(OC(=O)c2ccccc2OC(C)=O)cc1 | inactive
OCc1ccccn1 | inactive
COc1cc(O)c(C(=O)c2ccccc2)cc1S(=O)(=O)O | inactive
CCNC(=O)/C=C/c1cccc(Br)c1 | inactive
CCOc1ccc(NC(C)=O)cc1 | inactive
OC1C(O)C(O)C(O)C(O)C1O (configuration not stated) | inactive
Clc1cccc(C(c2ccc3nc[nH]c3c2)n2ccnc2)c1 (configuration not stated) | inactive
Nc1nc(Cl)nc2c1ncn2[C@@H]1O[C@H](CO)[C@@H](O)[C@@H]1F | 26.6 nM (active)
CC(=O)Nc1ncc([N+](=O)[O-])s1 | inactive
CC(C)Nc1cccnc1N1CCN(C(=O)c2cc3cc(NS(C)(=O)=O)ccc3[nH]2)CC1 | inactive
CN(C)CCOC(=O)C(c1ccccc1)C1(O)CCCC1 (configuration not stated) | inactive

Assay: qHTS of pediatric cancer cell lines to identify multiple opportunities for drug repurposing: Primary screen for A673 cells (AID 1347092); note: nearly all actives have a fitted effect of over 45% in size
Settings: A673 Ewing sarcoma viability, CellTiter-Glo ATP luminescence, 48 h; series mostly up to 46 µM
Method in brief: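 A673 cells (500-1,000 cells/well in growth media) were pre-incubated 5 h at 37 degrees C, then exposed to compounds for 48 h. Viability was read as CellTiter-Glo luminescence; concentration-response curves came directly from the primary screen.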

SMILES | Potency
O=C(O)P(=O)(O)O | inactive
CC(C)n1c(/C=C/[C@@H](O)C[C@@H](O)CC(=O)O)c(-c2ccc(F)cc2)c2ccccc21 | 5310 nM (active)
C=C[C@H]1CN2CC[C@H]1C[C@@H]2[C@@H](O)c1ccnc2ccc(OC)cc12 | inactive
O=C(O)CCNC(=O)c1ccccc1 | inactive
CC(C)NCC(O)c1ccc2ccccc2c1 (configuration not stated) | inactive
CC(=C(CCOC(=O)C(C)C)SSC(CCOC(=O)C(C)C)=C(C)N(C=O)Cc1cnc(C)nc1N)N(C=O)Cc1cnc(C)nc1N | inactive
CN1CCN(c2c(F)cc3c(=O)c(C(=O)O)cn4c3c2SCC4)CC1 | inactive
Cc1cccc(C)c1NC(=O)CN1CCCCCC1 | inactive
CCN1CCN(C(=O)N[C@@H](C(=O)N[C@@H]2C(=O)N3C(C(=O)O)=C(CSc4nnnn4C)CS[C@H]23)c2ccc(O)cc2)C(=O)C1=O | inactive
O=S(c1cc(Cl)cc(Cl)c1O)c1cc(Cl)cc(Cl)c1O | inactive
COc1ccc(CCN(C)CCCN2CCc3cc(OC)c(OC)cc3CC2=O)cc1OC | inactive
CCOc1ccccc1OCCN[C@H](C)Cc1ccc(OC)c(S(N)(=O)=O)c1 | inactive
CCCCC(CC)CN1CN(CC(CC)CCCC)CC(C)(N)C1 (configuration not stated) | inactive
COc1cc(O)c(C(=O)c2ccccc2)cc1S(=O)(=O)O | inactive
CCOc1ccc(NC(C)=O)cc1 | inactive
OC1C(O)C(O)C(O)C(O)C1O (configuration not stated) | inactive
Clc1cccc(C(c2ccc3nc[nH]c3c2)n2ccnc2)c1 (configuration not stated) | inactive
O=C1c2cccc3c2[C@H](CCC3)CN1[C@@H]1CN2CCC1CC2 | inactive
Nc1nc(Cl)nc2c1ncn2[C@@H]1O[C@H](CO)[C@@H](O)[C@@H]1F | 422 nM (active)
CC(=O)Nc1ncc([N+](=O)[O-])s1 | inactive
CC(C)Nc1cccnc1N1CCN(C(=O)c2cc3cc(NS(C)(=O)=O)ccc3[nH]2)CC1 | inactive
CN(C)CCOC(=O)C(c1ccccc1)C1(O)CCCC1 (configuration not stated) | inactive

Assay: qHTS of pediatric cancer cell lines to identify multiple opportunities for drug repurposing: Primary screen for SK-N-MC cells (AID 1347093)
Settings: SK-N-MC viability, CellTiter-Glo luminescence, 48 h; series mostly up to 46 µM
Method in brief: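 Metabolically active cells were quantified by ATP-dependent luminescence (CellTiter-Glo, 15 min at room temperature) following 48 h treatment. Cells had been plated at 500-1,000 per well and settled for 5 h beforehand.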

SMILES | Potency
O=C(O)P(=O)(O)O | inactive
CC(C)n1c(/C=C/[C@@H](O)C[C@@H](O)CC(=O)O)c(-c2ccc(F)cc2)c2ccccc21 | 15000 nM (active)
C=C[C@H]1CN2CC[C@H]1C[C@@H]2[C@@H](O)c1ccnc2ccc(OC)cc12 | inactive
O=C(O)CCNC(=O)c1ccccc1 | inactive
CC(C)NCC(O)c1ccc2ccccc2c1 (configuration not stated) | inactive
CC1(C)OC[C@@H]2O[C@@]3(C(=O)O)OC(C)(C)O[C@H]3[C@@H]2O1 | inactive
CN1CCN(c2c(F)cc3c(=O)c(C(=O)O)cn4c3c2SCC4)CC1 | inactive
Cc1cccc(C)c1NC(=O)CN1CCCCCC1 | inactive
Cc1cc(-c2ccccc2)nnc1NCCN1CCOCC1 | inactive
CCN1CCN(C(=O)N[C@@H](C(=O)N[C@@H]2C(=O)N3C(C(=O)O)=C(CSc4nnnn4C)CS[C@H]23)c2ccc(O)cc2)C(=O)C1=O | inactive
O=C(CN1CCN(Cc2ccc3c(c2)OCO3)CC1)N1c2ccccc2Sc2ccccc21 | inactive
CC(=O)OC[C@H]1O[C@@H](n2ncc(=O)[nH]c2=O)[C@H](OC(C)=O)[C@@H]1OC(C)=O | 335 nM (active)
COc1ccc(CCN(C)CCCN2CCc3cc(OC)c(OC)cc3CC2=O)cc1OC | inactive
C=C[C@@]1(C)CC(=O)[C@]2(O)[C@@]3(C)[C@@H](O)CCC(C)(C)[C@@H]3[C@H](O)[C@H](OC(C)=O)[C@@]2(C)O1 | inactive
CCOc1ccccc1OCCN[C@H](C)Cc1ccc(OC)c(S(N)(=O)=O)c1 | inactive
CC(=O)Nc1ccc(OC(=O)c2ccccc2OC(C)=O)cc1 | inactive
OCc1ccccn1 | inactive
COc1cc(O)c(C(=O)c2ccccc2)cc1S(=O)(=O)O | inactive
CCNC(=O)/C=C/c1cccc(Br)c1 | inactive
CCOc1ccc(NC(C)=O)cc1 | inactive
OC1C(O)C(O)C(O)C(O)C1O (configuration not stated) | inactive
Clc1cccc(C(c2ccc3nc[nH]c3c2)n2ccnc2)c1 (configuration not stated) | inactive
Nc1nc(Cl)nc2c1ncn2[C@@H]1O[C@H](CO)[C@@H](O)[C@@H]1F | 29.9 nM (active)
CC(=O)Nc1ncc([N+](=O)[O-])s1 | inactive
CC(C)Nc1cccnc1N1CCN(C(=O)c2cc3cc(NS(C)(=O)=O)ccc3[nH]2)CC1 | inactive
CN(C)CCOC(=O)C(c1ccccc1)C1(O)CCCC1 (configuration not stated) | inactive
